# In PubChem BioAssay (Tox21):
# Values without a mark were called inactive. Inconclusive results are not listed. Entries that show only a call come without a potency. Calls of active or inactive are those of the source. Unless noted, calls follow the shape of the dose curve; as a rule, active = well fitted curve in the direction sought with a large enough effect in the repeat runs; inconclusive = weak or mixed curves; inactive = no such curve, though single readings can be large; an effect the other way counts as inactive or inconclusive.
# Columns and labels:
# [1] = qHTS assay to identify small molecule antagonists of the androgen receptor (AR) signaling pathway using the MDA cell line in the presence of 0.5 nM R1881 - cell viability counter screen (AID 1259242); also: nearly all actives have a fitted effect of over 45% in size; also: potency is read from the fitted curve at half-maximal effect
# Method in brief: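 Cells seeded at 3,000/well and allowed 5 hr at 37C, 0% CO2 before compound transfer and R1881 (0.5 nM final) addition; 16 hr later, live-cell protease fluorescence indicated cytotoxicity.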
# [2] = qHTS assay to identify small molecule HDAC inhibitors - cell viability counter screen (AID 1259365); also: series mostly up to about 92 µM; nearly all actives have a fitted effect of over 50% in size
# Method in brief: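 To flag cytotoxic hits, 1,500 wild-type HCT-116 cells per well, plated the day before, receive test compounds for 2hr at 37 C before CellTiter-Glo reagent and a luminescence read.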
# [3] = qHTS assay to identify small molecule agonists of the sonic hedgehog signaling (Shh) pathway - cell viability counter screen (AID 1259366); also: nearly all actives have a fitted effect of over 50% in size; also: potency is read from the fitted curve at half-maximal effect
# Method in brief: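 Fluorescence from CellTiter-Fluor reports live cells in this counter screen. NIH/3T3-derived Gli1-Luc reporter cells receive test compounds for 24hr at 37C; reagent goes in at 23hr.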
# [4] = qHTS assay to identify small molecule antagonists of the sonic hedgehog signaling (Shh) pathway - cell viability counter screen (AID 1259367); also: nearly all actives have a fitted effect of over 55% in size; also: potency is read from the fitted curve at half-maximal effect
# Method in brief: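 Fluorescence read-out (CellTiter-Fluor, 1 hr at 37C) taken after 23 hr compound treatment of 3T3 Gli1-Luc cells stimulated with conditioned medium. Cells were seeded at 2,000 per well and pre-incubated 4 hr.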
# [5] = qHTS assay to identify small molecule antagonists of the sonic hedgehog signaling (Shh) pathway (AID 1259369; calls by dose curve; also: nearly all actives have a fitted effect of over 45% in size; also: potency is read from the fitted curve at half-maximal effect)
# Method in brief: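 Read-out is luminescence from a firefly luciferase gene controlled by the Gli1 response element, in 3T3Gli1-Luc cells pre-incubated 4hr then exposed to compounds and conditioned medium for 24hr.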
# [6] = qHTS assay to identify small molecule agonists of the androgen receptor (AR) signaling pathway in the presence of an antagonist - cell viability counter screen (AID 1259379); also: nearly all actives have a fitted effect of over 25% in size; also: potency is read from the fitted curve at half-maximal effect
# Method in brief: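 Each compound was tested at 15 concentrations on MDA-kb2 cells in the presence of 3.0uM nilutamide. Viability was measured by CellTiter-Fluor fluorescence after a 16 hr incubation at 37C in a CO2-free atmosphere.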
# [7] = qHTS assay to identify small molecule agonists of the estrogen receptor beta (ER-beta) signaling pathway - cell viability counter screen (AID 1259380); also: nearly all actives have a fitted effect of over 30% in size; also: potency is read from the fitted curve at half-maximal effect
# Method in brief: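 Compounds dissolved in DMSO were pin-transferred onto ER-beta-UAS-bla HEK293T cells that had settled 6 hr, and exposure ran 16 hr at 37C. Following the reporter read, CellTiter-Glo luminescence after 30 min at room temperature indicated cytotoxicity.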
# [8] = qHTS assay to identify small molecule antagonists of the estrogen receptor beta (ER-beta) signaling pathway - cell viability counter screen (AID 1259382); also: nearly all actives have a fitted effect of over 55% in size; also: potency is read from the fitted curve at half-maximal effect
# Method in brief: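 CellTiter-Glo ATP luminescence measured after the LiveBLAzer read in the same wells; ER-beta-UAS-bla HEK293T cells, 16 hr compound treatment with 1nM 17-beta-estradiol agonist at 37C, 5% CO2.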
# [9] = target: Androgen receptor (Homo sapiens) (UniProt P10275); assay: qHTS assay to identify small molecule antagonists of the androgen receptor (AR) signaling pathway using the MDA cell line in the presence of 0.5 nM R1881 (AID 1259243); also: nearly all actives have a fitted effect of over 50% in size; also: potency is read from the fitted curve at half-maximal effect
# Method in brief: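 Luminescence from an AR/GR-responsive MMTV-luciferase construct in MDA-kb2 breast carcinoma cells, read 30 min after ONE-Glo, following 16 hr co-treatment with compounds and 0.5 nM R1881.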
# [10] = target: Estrogen receptor (Homo sapiens) (UniProt P03372); assay: qHTS assay to identify small molecule antagonists of the estrogen receptor alpha (ER-alpha) signaling pathway using the BG1 cell line in the presence of 0.1 nM 17-beta-estradiol (AID 1259244); also: nearly all actives have a fitted effect of over 50% in size; also: potency is read from the fitted curve at half-maximal effect
# Method in brief: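 Luciferase signal from VM7Luc4E2 ERE-reporter cells, co-dosed with test compound and 0.1 nM final 17beta-estradiol for 22 h, read with ONE-Glo.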
# [11] = qHTS assay to identify small molecule phospholipidosis (PLD) inducers (AID 1259344; active = well fitted curve in the direction sought with a large enough effect; an effect the other way counts as inactive or inconclusive)
# Method in brief: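 Read-out is LipidTOX Red fluorescence (ex 595/em 615) imaged in HepG2 cells after 24 h compound exposure at 37 C, with Hoechst nuclear counterstain (ex 352/em 461) allowing per-cell normalisation.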
# [12] = qHTS assay to identify small molecule HDAC inhibitors (AID 1259364); also: potency is read from the fitted curve at half-maximal effect;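 also: wild-type HCT-116 cells with endogenous class I/II HDAC activity; nearly all actives have a fitted effect of over 45% in size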
# Method in brief: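 HCT-116 wt cells, 1,500/well, overnight attach. Compounds (DMSO) 2 h, 37 °C. HDAC-Glo I/II, 30 min RT. Luminescence.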
# [13] = qHTS assay to identify small molecule agonists of the sonic hedgehog signaling (Shh) pathway (AID 1259368; calls by dose curve;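 also: NIH/3T3-derived 3T3Gli1-Luc cells carrying a stable Gli1-driven firefly luciferase reporter; series mostly up to about 92 µM; nearly all actives have a fitted effect of over 15% in size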)
# Method in brief: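 Following a 24 hr incubation with DMSO-dissolved compounds at 37 C, 5% CO2, Gli1-Luc NIH/3T3-derived cells received luciferase reagent for 30 min at room temperature prior to luminescence measurement.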
# [14] = target: Estrogen receptor beta (Homo sapiens) (UniProt Q92731); assay: qHTS assay to identify small molecule agonists of the estrogen receptor beta (ER-beta) signaling pathway (AID 1259377; active = well fitted activation curve with a large enough effect in the signal ratio in the repeat runs, not every such curve was filed as active; the % refers to the signal ratio; also: potency is read from the fitted curve at half-maximal effect)
# Method in brief: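 Screening used GripTite ER-beta-UAS-bla cells held in 2% charcoal-stripped FBS medium. After overnight (16 hr) compound incubation at 37C, beta-lactamase activity was detected with a FRET substrate by fluorescence.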
# [15] = target: Androgen receptor (Homo sapiens) (UniProt P10275); assay: qHTS assay to identify small molecule agonists of the androgen receptor (AR) signaling pathway in the presence of an antagonist (AID 1259381; calls by dose curve; also: nearly all actives have a fitted effect of over 15% in size)
# Method in brief: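 Plated MDA-kb2 cells (3,000/well) were pre-incubated 5hr, given nilutamide (3.0uM final) or buffer, then dosed with compounds in DMSO at 15 concentrations. Luciferase activity was quantified by luminescence after 16hr at 37C.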
# [16] = target: Estrogen receptor (Homo sapiens) (UniProt P03372); assay: qHTS assay to identify small molecule agonists of the estrogen receptor alpha (ER-alpha) signaling pathway in the presence of an antagonist (AID 1259383; calls by dose curve; also: nearly all actives have a fitted effect of over 15% in size; also: potency is read from the fitted curve at half-maximal effect; as to activation: top concentration of the series differs between compounds)
# Method in brief: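 Luminescent ERE-luciferase reporter, VM7Luc4E2 cells (endogenous ER-alpha); 10.0nM ICI-182,780 final; 15-point compound titration; 22hr at 37C; ONE-Glo, 30min RT.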
# [17] = qHTS assay to identify small molecule agonists or antagonists of the thyroid stimulating hormone receptor (TSHR) signaling pathway - wild type cell line counter screen (AID 1259384; calls by dose curve)
# Method in brief: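 Wild-type Hek293 cells, 800/well, 18 h at 37C, then compound with Ro20-1724 for 30 min RT. cAMP by HTRF (cAMP-d2/anti-cAMP cryptate), 1 h RT, fluorescence read. 15 concentrations, triplicates.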
# [18] = qHTS assay to identify small molecule agonists of the estrogen receptor alpha (ER-alpha) signaling pathway in the presence of an antagonist - cell viability counter screen (AID 1259386);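 also: cells exposed to compounds for 22 h at 37 °C before the viability read; nearly all actives have a fitted effect of over 30% in size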; also: potency is read from the fitted curve at half-maximal effect
# Method in brief: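 Using estrogen-depleted VM7Luc4E2 cells, the 15-concentration compound series was applied together with 10.0nM ICI-182,780 and incubated 22hr at 37C/5% CO2. Cell viability was then scored by CellTiter-Fluor.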
# [19] = target: Thyrotropin receptor (Homo sapiens) (UniProt P16473); assay: qHTS assay to identify small molecule antagonists of the thyroid stimulating hormone receptor (TSHR) signaling pathway (AID 1259385; calls by dose curve; also: nearly all actives have a fitted effect of over 20% in size)
# Method in brief: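 TSHR-HEK293 cells (800/well) plated 18 h, then compounds with Ro20-1724 and TSH at 1.5 ng/mL final, 30 min at room temperature. cAMP quantified by HTRF (cAMP-d2/anti-cAMP-cryptate, 1 h); 15 concentrations in triplicate.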
# [20] = target: Estrogen receptor beta (Homo sapiens) (UniProt Q92731); assay: qHTS assay to identify small molecule antagonists of the estrogen receptor beta (ER-beta) signaling pathway (AID 1259378; active = well fitted inhibition curve with a large enough effect in the signal ratio in the repeat runs, not every such curve was filed as active; the % refers to the signal ratio; also: potency is read from the fitted curve at half-maximal effect)
# Method in brief: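 ER-beta-UAS-bla HEK293T cells in 2% charcoal-stripped FBS medium treated with compound plus 1nM final 17-beta-estradiol for 16 hr at 37C. Beta-lactamase reporter read by FRET substrate fluorescence after 2 hours at room temperature.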
# Sequence of Androgen receptor (Homo sapiens) (P10275 whole entry, looked up): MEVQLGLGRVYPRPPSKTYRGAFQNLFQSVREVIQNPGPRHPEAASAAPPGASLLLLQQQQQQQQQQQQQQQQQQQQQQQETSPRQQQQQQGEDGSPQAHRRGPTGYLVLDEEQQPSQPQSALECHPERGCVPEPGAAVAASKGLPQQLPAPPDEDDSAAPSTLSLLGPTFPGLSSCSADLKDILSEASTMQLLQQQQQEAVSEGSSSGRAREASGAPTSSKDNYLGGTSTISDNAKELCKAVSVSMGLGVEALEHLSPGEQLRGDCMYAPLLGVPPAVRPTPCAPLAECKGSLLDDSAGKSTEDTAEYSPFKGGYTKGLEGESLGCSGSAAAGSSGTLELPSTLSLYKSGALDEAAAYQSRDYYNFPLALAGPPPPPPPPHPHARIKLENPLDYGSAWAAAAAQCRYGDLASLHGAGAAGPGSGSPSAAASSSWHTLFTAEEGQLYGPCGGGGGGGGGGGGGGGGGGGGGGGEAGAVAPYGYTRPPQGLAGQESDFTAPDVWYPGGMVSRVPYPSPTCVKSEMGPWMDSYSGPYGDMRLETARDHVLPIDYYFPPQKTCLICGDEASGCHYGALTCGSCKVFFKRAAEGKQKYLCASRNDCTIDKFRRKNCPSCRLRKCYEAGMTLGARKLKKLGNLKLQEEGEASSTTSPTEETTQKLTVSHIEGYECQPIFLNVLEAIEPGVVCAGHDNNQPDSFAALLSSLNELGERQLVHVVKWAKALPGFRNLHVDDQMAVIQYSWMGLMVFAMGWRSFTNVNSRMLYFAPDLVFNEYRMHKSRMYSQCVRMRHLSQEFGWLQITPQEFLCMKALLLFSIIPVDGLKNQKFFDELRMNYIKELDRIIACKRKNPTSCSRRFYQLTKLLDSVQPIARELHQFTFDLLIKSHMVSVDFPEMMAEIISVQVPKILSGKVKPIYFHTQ
# Sequence of Estrogen receptor beta (Homo sapiens) (Q92731 whole entry, looked up): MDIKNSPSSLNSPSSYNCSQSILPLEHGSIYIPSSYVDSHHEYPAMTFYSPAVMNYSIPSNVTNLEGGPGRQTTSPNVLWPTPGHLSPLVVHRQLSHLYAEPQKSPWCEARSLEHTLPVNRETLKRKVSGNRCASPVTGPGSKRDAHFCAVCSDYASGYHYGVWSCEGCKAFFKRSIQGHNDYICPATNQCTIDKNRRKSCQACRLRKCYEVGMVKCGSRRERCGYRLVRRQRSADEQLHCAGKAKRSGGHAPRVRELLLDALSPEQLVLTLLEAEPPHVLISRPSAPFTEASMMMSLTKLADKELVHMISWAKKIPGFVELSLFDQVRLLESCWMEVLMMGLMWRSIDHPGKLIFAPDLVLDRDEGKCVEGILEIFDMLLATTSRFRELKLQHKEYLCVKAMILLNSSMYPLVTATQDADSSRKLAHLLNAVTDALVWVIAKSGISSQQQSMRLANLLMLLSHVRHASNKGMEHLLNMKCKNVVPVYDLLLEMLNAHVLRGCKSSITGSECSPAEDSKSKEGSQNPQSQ
# Sequence of Estrogen receptor (Homo sapiens) (P03372 whole entry, looked up): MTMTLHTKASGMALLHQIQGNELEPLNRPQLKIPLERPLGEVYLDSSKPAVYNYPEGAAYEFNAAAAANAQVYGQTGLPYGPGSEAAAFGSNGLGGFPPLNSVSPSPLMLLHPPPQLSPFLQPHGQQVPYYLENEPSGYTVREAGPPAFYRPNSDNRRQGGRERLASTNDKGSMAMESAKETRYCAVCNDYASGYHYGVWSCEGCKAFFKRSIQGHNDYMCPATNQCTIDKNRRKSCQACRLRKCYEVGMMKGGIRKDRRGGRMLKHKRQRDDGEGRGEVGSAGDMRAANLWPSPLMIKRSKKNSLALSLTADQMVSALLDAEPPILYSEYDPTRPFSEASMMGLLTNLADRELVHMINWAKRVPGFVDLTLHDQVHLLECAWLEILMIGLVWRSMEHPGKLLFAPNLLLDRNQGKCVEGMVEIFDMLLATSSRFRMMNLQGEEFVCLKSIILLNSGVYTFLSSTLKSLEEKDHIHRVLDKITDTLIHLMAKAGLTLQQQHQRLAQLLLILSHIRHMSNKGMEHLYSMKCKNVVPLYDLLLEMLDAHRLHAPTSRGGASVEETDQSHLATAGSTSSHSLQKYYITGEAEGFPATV
# Sequence of Thyrotropin receptor (Homo sapiens) (P16473 whole entry, looked up): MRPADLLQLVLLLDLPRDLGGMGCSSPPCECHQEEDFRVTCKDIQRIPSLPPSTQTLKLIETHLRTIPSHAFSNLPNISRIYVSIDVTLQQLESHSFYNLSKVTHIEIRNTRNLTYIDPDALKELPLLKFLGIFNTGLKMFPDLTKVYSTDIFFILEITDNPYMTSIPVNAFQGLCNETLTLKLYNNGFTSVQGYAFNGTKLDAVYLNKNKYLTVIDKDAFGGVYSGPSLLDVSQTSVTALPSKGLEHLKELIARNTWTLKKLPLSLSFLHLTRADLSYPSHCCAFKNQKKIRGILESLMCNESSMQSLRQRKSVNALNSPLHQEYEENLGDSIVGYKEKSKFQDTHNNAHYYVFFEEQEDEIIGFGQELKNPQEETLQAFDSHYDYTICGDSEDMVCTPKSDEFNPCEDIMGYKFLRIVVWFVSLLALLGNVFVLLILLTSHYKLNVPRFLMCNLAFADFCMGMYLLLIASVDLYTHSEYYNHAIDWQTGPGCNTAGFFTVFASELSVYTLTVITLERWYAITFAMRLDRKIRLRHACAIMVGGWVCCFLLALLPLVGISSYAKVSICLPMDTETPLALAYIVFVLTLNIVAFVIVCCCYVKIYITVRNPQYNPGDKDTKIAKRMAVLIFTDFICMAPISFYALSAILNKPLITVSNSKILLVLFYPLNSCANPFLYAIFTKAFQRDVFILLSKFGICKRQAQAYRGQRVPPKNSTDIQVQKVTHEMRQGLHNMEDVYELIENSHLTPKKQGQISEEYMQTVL
SMILES,Potency [1],Potency [2],Potency [3],Potency [4],Potency [5],Potency [6],Potency [7],Potency [8],Potency [9],Potency [10],outcome [11],Potency [12],Potency [13],Potency [14],Potency [15],Potency [16],outcome [17],Potency [18],Potency [19],Potency [20]
C[C@@H]1C[C@H]2[C@@H]3CCC4=CC(=O)C=C[C@]4(C)[C@@]3(F)[C@@H](O)C[C@]2(C)[C@@]1(O)C(=O)CO,inactive,inactive,inactive,inactive,0.492 µM (active),inactive,inactive,inactive,–,–,–,–,–,–,–,–,–,–,–,–
CO[C@H]1C=CO[C@@]2(C)Oc3c(C)c(O)c4c(O)c(c5c(c4c3C2=O)=NC2(CCN(CC(C)C)CC2)N=5)NC(=O)/C(C)=C\C=C/[C@H](C)[C@H](O)[C@@H](C)[C@@H](O)[C@@H](C)[C@H](OC(C)=O)[C@@H]1C,–,inactive,26.7 µM (active),23.8 µM (active),23.8 µM (active),47.5 µM (active),inactive,inactive,67.1 µM (active),59.8 µM (active),inactive,inactive,inactive,inactive,inactive,inactive,inactive,26.7 µM (active),–,–
C[N+]1(C)CCC(=C(c2ccccc2)c2ccccc2)CC1,inactive,–,inactive,inactive,inactive,inactive,inactive,inactive,–,–,–,–,–,inactive,–,–,inactive,inactive,inactive,–
CCC(=O)Oc1ccc(/C(CC)=C(\CC)c2ccc(OC(=O)CC)cc2)cc1,inactive,inactive,inactive,–,24.3 µM (active),inactive,–,inactive,–,–,–,inactive,inactive,1.7 nM (active),–,5.4 nM (active),inactive,inactive,–,–
Cc1occc1C(=O)Nc1ccc(C(=O)N2CCC(F)(F)/C(=C\C(=O)N3CCC(N4CCCCC4)CC3)c3ccccc32)cc1,inactive,inactive,–,–,–,inactive,–,inactive,–,–,–,–,inactive,inactive,inactive,inactive,inactive,–,inactive,–
NC(=O)Cn1c(=O)cc(CCN2CCN(c3nccc4sccc34)CC2)c2ccc(F)cc21,inactive,inactive,–,–,4.86 µM (active),–,–,inactive,–,–,–,–,inactive,–,–,inactive,–,–,–,–
CC1CC(O)CC(C)(C)C1 (stereo unspecified),inactive,inactive,inactive,inactive,inactive,inactive,inactive,inactive,–,–,–,–,inactive,inactive,–,–,inactive,inactive,inactive,–
CN1CCN(CCCN2c3ccccc3Sc3ccc(S(=O)(=O)N(C)C)cc32)CC1,inactive,inactive,11.9 µM (active),–,13.3 µM (active),inactive,23.7 µM (active),23.7 µM (active),–,–,–,inactive,inactive,–,–,–,inactive,–,–,–
Cc1cnc(C)c(C)n1,inactive,inactive,inactive,inactive,inactive,inactive,–,–,–,–,–,–,inactive,–,–,–,inactive,inactive,inactive,–
COc1ccc(C(=O)c2cccc(O)c2)c(OC)c1,–,inactive,inactive,inactive,–,inactive,inactive,inactive,inactive,inactive,–,inactive,inactive,–,inactive,–,–,–,–,–
OCC1CC=CCC1 (stereo unspecified),–,inactive,inactive,inactive,–,inactive,inactive,inactive,inactive,inactive,–,inactive,–,–,inactive,–,inactive,inactive,inactive,–
CCCCC(CC)CNCC(CC)CCCC (stereo unspecified),inactive,–,inactive,inactive,inactive,inactive,inactive,inactive,–,–,–,inactive,inactive,–,–,–,inactive,inactive,inactive,–
CC1C2CC(CC2C2CCCC(O)C2)C1(C)C (stereo unspecified),inactive,–,–,inactive,inactive,inactive,–,–,–,–,–,–,inactive,–,–,–,inactive,inactive,inactive,–
Cc1cc(S(=O)(=O)O)ccc1N=Nc1c(O)ccc2ccccc12,48.6 µM (active),–,27.3 µM (active),27.3 µM (active),inactive,30.6 µM (active),inactive,inactive,–,–,–,686 nM (active),–,inactive,–,–,inactive,27.3 µM (active),–,–
OC(CCCN1CCCCC1)(c1ccccc1)c1ccccc1,–,inactive,inactive,inactive,–,inactive,inactive,–,inactive,inactive,–,inactive,inactive,–,inactive,inactive,inactive,–,inactive,–
CCC(C(=O)OCCN(CC)CC)c1ccccc1 (stereo unspecified),–,inactive,inactive,inactive,inactive,inactive,inactive,inactive,inactive,inactive,–,inactive,inactive,inactive,inactive,inactive,inactive,inactive,–,–
CO[C@@]12[C@H](COC(N)=O)C3=C(C(=O)C(C)=C(N)C3=O)N1C[C@@H]1N[C@@H]12,inactive,inactive,–,–,–,inactive,inactive,inactive,–,–,–,inactive,inactive,inactive,–,–,–,–,–,18.8 µM (active)
CN(C)C(=O)Nc1ccc(Oc2ccc(Cl)cc2)cc1,inactive,inactive,inactive,inactive,inactive,54.5 µM (active),inactive,inactive,–,–,–,–,inactive,inactive,–,–,inactive,–,inactive,–
Fc1c(F)c(F)c(Br)c(F)c1F,inactive,inactive,inactive,inactive,inactive,inactive,inactive,inactive,–,–,–,inactive,–,–,–,–,inactive,–,inactive,–
Cc1cc(OI)c(C(C)C)cc1-c1cc(C(C)C)c(OI)cc1C,inactive,inactive,inactive,inactive,inactive,inactive,inactive,inactive,–,–,–,–,inactive,inactive,–,–,inactive,inactive,inactive,–
